Assay results reported in PubChem BioAssay (EPA / NIEHS).
Values joined by “and” are separate entries in the source; they are usually repeats but may differ in a detail not shown here. Equal entries are not always repeated. Records with an inconclusive call do not appear. A structure can be active in one record and inactive in another. Active and inactive are the calls of the source. How the source made its calls: active means hit-call score of the fitted dose curve at least 0.9, where 1 is the maximum; inconclusive means response in the unintended direction; inactive means score below 0.9.

Tests used:
[1] = target: rat Neurokinin-1 Receptor (NK1), Tacr1 (gene 24807) (UniProt P14600); assay: NVS_GPCR_rNK1: NovaScreen (NVS) G Protein-Coupled Receptor Assay for rat Neurokinin-1 Receptor (NK1) (AID 2283309)
Sequence of rat Neurokinin-1 Receptor (NK1), Tacr1 (gene 24807) (P14600 whole entry, looked up): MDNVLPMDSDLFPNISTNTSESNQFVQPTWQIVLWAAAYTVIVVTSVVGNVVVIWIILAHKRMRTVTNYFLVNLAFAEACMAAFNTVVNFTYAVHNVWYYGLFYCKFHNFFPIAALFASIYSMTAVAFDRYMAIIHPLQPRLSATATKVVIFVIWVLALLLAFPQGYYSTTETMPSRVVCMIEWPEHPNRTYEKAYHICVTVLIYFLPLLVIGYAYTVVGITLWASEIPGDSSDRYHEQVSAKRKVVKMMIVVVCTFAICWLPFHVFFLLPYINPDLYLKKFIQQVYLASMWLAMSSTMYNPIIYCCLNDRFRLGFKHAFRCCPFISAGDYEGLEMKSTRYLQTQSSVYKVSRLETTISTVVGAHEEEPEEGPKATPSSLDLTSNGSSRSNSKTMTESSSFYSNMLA
In short: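 Rat submaxillary gland membranes; radioligand displacement read by filter-based scintillation counting after 1 h. Primary screen in duplicate at 25 uM; actives retested in concentration series; loss of binding fitted versus DMSO.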

[2] = target: rat Gamma-Aminobutyric Acid Type A Receptor, Non-Selective (GABAR-NonSelective), Gabra1 (gene 29705) (UniProt P62813); assay: NVS_LGIC_rGABAR_NonSelective: NovaScreen (NVS) Ligand-Gated Ion Channel Assay for rat Gamma-Aminobutyric Acid Type A Receptor, Non-Selective (GABAR-NonSelective) (AID 2283326)
Sequence of rat Gamma-Aminobutyric Acid Type A Receptor, Non-Selective (GABAR-NonSelective), Gabra1 (gene 29705) (P62813 whole entry, looked up): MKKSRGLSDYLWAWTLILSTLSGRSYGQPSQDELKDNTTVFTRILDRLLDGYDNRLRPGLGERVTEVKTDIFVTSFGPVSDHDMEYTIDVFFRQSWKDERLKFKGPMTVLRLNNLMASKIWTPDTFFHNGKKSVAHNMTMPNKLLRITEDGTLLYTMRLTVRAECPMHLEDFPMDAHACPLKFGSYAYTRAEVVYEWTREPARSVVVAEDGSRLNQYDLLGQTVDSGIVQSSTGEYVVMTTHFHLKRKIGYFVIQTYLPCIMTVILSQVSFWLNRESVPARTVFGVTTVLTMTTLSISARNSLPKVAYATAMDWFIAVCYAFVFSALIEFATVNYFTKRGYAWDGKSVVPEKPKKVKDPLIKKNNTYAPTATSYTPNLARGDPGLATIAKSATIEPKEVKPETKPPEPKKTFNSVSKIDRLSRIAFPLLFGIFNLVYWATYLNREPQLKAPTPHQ
In short: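 Radioligand displacement on rat whole-brain extract, 1 h, filter scintillation readout; signal loss fitted versus DMSO. Primary screen in duplicate at 25 uM; hits (e.g. ≥30% inhibition) retested in concentration-response up to 50 uM.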

[3] = target: human Peripheral-type Benzodiazepine Receptor (PBR), TSPO (gene 706) (UniProt P30536); assay: NVS_MP_hPBR: NovaScreen (NVS) Membrane Protein Assay for human Peripheral-type Benzodiazepine Receptor (PBR) (AID 2283331);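 further: hits reduce radioligand binding relative to DMSO baseline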
Sequence of human Peripheral-type Benzodiazepine Receptor (PBR), TSPO (gene 706) (P30536 whole entry, looked up): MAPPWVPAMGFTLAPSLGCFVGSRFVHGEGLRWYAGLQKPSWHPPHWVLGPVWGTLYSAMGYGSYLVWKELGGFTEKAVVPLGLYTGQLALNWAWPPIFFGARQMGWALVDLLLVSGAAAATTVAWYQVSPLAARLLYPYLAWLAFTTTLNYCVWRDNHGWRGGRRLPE
In short: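 Human colonic cell membranes were incubated with test chemical for 1 hour; radioligand binding was measured by filter-based scintillation counting. Primary screen ran in duplicate at 25 uM, with actives followed in concentration series; loss of signal versus DMSO baseline.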

[4] = NVS_IC_rCaDHPRCh_L: NovaScreen (NVS) Ion Channel Assay for rat Calcium Channel, Type L, Dihydropyridine Site (CaDHPRCh_L) (AID 2283320)
In short: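 Radioligand binding to dihydropyridine site on rat cortical membranes, filter-based scintillation counting, 1 h after dosing. Screened in duplicate at 25 uM; actives rerun in concentration-response up to 50 uM. Loss of signal versus DMSO baseline.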

[5] = target: Sodium channel protein type 1 subunit alpha (Rattus norvegicus) (UniProt P04774); assay: NVS_IC_rNaCh_site2: NovaScreen (NVS) Ion Channel Assay for rat Sodium Channel, Site 2 (NaCh) (AID 2283322);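 further: hit means loss of radioligand binding signal relative to DMSO so AC50 marks displacement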
In short: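 Membranes: rat forebrain. Format: competitive radioligand displacement, filter separation, scintillation readout, 1 h exposure. Primary screen in duplicate at 25 uM; actives retested in concentration series.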

[6] = target: rat Thyrotropin Releasing Hormone Receptor (TRH), Trhr (gene 25570) (UniProt Q01717); assay: NVS_GPCR_rTRH: NovaScreen (NVS) G Protein-Coupled Receptor Assay for rat Thyrotropin Releasing Hormone Receptor (TRH) (AID 2283329);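 further: hit means lower bound tracer signal versus DMSO baseline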
Sequence of rat Thyrotropin Releasing Hormone Receptor (TRH), Trhr (gene 25570) (Q01717 whole entry, looked up): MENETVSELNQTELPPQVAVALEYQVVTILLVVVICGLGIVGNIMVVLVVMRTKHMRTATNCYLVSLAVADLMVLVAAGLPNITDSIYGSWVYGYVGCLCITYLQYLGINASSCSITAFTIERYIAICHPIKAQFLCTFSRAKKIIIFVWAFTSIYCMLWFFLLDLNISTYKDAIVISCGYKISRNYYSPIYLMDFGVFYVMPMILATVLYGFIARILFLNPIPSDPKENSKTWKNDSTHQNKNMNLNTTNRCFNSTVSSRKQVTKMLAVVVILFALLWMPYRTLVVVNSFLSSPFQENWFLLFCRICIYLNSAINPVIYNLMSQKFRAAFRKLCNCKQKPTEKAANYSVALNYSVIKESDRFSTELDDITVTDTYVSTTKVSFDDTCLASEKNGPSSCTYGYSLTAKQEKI
In short: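 Competitive radioligand binding on rat forebrain membrane preparations, with filtration and scintillation readout after 4 h. Primary testing in duplicate at 25 uM; actives confirmed in concentration-response. DMSO defined baseline.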

[7] = target: rat Neonicotinoid receptor (NNR), Chrna7 (gene 25302) (UniProt Q05941); assay: NVS_LGIC_rNNR_BungSens: NovaScreen (NVS) Ligand-Gated Ion Channel Assay for rat Neonicotinoid receptor (NNR) (AID 2283315)
Sequence of rat Neonicotinoid receptor (NNR), Chrna7 (gene 25302) (Q05941 whole entry, looked up): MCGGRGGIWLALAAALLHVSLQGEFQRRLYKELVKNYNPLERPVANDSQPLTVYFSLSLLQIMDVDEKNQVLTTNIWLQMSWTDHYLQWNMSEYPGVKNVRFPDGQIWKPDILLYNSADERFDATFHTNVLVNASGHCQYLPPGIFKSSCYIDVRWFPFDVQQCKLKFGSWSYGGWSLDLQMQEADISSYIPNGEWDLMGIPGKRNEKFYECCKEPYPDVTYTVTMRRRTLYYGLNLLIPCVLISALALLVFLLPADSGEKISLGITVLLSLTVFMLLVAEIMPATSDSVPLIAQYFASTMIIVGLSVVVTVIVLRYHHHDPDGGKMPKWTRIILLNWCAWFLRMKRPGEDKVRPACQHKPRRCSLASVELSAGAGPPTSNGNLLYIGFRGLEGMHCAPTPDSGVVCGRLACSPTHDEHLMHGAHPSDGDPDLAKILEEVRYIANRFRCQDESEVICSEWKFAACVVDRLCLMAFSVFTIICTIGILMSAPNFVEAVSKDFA
In short: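 Radioligand displacement binding on rat cortical membranes, 2.5 h incubation, filtration and scintillation counting. Loss of specific binding fitted relative to DMSO.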

[8] = target: rat Opioid Receptor, Non-selective Binding, Oprm1 (gene 25601) (UniProt P33535); assay: NVS_GPCR_rOpiate_NonSelective: NovaScreen (NVS) G Protein-Coupled Receptor Assay for rat Opioid Receptor, Non-selective Binding (AID 2283318)
Sequence of rat Opioid Receptor, Non-selective Binding, Oprm1 (gene 25601) (P33535 whole entry, looked up): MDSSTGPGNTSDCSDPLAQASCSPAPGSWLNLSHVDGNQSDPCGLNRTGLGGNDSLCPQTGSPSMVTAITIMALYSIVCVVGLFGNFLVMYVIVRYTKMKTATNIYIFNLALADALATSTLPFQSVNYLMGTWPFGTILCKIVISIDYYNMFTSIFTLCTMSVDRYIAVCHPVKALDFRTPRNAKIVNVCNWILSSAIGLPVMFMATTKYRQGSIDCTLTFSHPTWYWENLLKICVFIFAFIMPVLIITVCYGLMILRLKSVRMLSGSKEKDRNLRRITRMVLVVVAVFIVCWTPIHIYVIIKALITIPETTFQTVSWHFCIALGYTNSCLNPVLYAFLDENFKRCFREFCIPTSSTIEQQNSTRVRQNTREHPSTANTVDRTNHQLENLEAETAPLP
In short: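 Rat forebrain membranes, cell-free radioligand binding with filter-based scintillation counting, read 1.5 h after dosing. Primary screen in duplicate at 25 uM; actives retested in concentration series. Loss of signal versus DMSO baseline scored.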

[9] = target: rat Glutamate, NMDA Agonist Site (GluNMDA), Grin1 (gene 24408) (UniProt P35439); assay: NVS_LGIC_rGluNMDA_Agonist: NovaScreen (NVS) Ligand-Gated Ion Channel Assay for rat Glutamate, NMDA Agonist Site (GluNMDA) (AID 2283327)
In short: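 Rat forebrain membranes, radioligand binding in the agonist-site protocol; 1 h after dosing; filter-based scintillation counting. Single-concentration duplicate screen at 25 uM, then concentration-response up to 50 uM for actives; gain-of-signal vs DMSO.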

[10] = target: human Neonicotinoid receptor (NNR), CHRNA2 (gene 1135) (UniProt Q15822); assay: NVS_LGIC_hNNR_NBungSens: NovaScreen (NVS) Ligand-Gated Ion Channel Assay for human Neonicotinoid receptor (NNR) (AID 2283313)
Sequence of human Neonicotinoid receptor (NNR), CHRNA2 (gene 1135) (Q15822 whole entry, looked up): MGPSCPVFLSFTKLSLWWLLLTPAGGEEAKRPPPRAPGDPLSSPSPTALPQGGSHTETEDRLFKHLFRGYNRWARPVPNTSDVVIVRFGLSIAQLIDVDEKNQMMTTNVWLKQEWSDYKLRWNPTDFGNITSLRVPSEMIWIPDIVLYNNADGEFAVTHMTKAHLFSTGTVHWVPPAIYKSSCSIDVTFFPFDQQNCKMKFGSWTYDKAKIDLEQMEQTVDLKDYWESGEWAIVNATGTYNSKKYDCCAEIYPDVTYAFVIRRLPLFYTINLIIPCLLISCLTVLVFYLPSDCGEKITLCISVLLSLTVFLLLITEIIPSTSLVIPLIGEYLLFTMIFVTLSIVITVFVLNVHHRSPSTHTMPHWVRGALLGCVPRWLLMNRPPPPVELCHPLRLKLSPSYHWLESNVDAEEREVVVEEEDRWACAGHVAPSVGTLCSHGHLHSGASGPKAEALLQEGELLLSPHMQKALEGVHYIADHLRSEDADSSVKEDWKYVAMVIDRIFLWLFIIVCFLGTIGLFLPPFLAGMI
In short: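 Radioligand displacement on human neuroblastoma membranes, 2 h, filter-based scintillation counting. Primary screen in duplicate at 25 uM; chemicals passing threshold (e.g. 30% inhibition) run singleton concentration-response to 50 uM; loss of binding fitted versus DMSO.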

[11] = target: rat Opioid Receptor, Non-selective Sodium (Na+) Binding, Oprm1 (gene 25601) (UniProt P33535); assay: NVS_GPCR_rOpiate_NonSelectiveNa: NovaScreen (NVS) G Protein-Coupled Receptor Assay for rat Opioid Receptor, Non-selective Sodium (Na+) Binding (AID 2283311)
Sequence of rat Opioid Receptor, Non-selective Sodium (Na+) Binding, Oprm1 (gene 25601) (P33535 whole entry, looked up): as the sequence (P33535 whole entry, looked up) above
In short: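 Rat forebrain membranes, radioligand displacement with filter scintillation counting, 1.5 h incubation. Screened in duplicate at 25 µM; hits then run in concentration-response up to 50 µM; loss of binding fitted versus DMSO.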

[12] = target: rat Vasopressin 1 Receptor (V1), Avpr1a (gene 25107) (UniProt P30560); assay: NVS_GPCR_rV1: NovaScreen (NVS) G Protein-Coupled Receptor Assay for rat Vasopressin 1 Receptor (V1) (AID 2283316)
Sequence of rat Vasopressin 1 Receptor (V1), Avpr1a (gene 25107) (P30560 whole entry, looked up): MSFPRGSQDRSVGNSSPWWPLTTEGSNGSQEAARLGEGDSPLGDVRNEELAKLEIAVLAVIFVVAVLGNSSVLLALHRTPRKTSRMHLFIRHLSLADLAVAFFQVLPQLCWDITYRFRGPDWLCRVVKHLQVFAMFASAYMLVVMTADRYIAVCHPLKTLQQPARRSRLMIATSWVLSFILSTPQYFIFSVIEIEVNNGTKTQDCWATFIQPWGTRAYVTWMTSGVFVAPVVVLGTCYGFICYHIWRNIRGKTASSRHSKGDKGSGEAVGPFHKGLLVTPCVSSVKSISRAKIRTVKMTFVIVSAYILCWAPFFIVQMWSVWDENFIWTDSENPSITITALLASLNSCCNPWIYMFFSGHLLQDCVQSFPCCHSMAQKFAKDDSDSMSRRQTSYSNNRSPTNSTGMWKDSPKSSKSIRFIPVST
In short: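 Radioligand binding on rat liver membranes, 1.5 h incubation, filter-based scintillation counting. Single 25 uM screen in duplicate; chemicals meeting threshold (e.g. 30% inhibition) run in concentration-response up to 50 uM.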

[13] = target: bovine Gamma-Aminobutyric Acid Type A Receptor BDZ, alpha 1 site (GABARa1), GABRA1 (gene 780973) (UniProt P08219); assay: NVS_LGIC_bGABARa1: NovaScreen (NVS) Ligand-Gated Ion Channel Assay for bovine Gamma-Aminobutyric Acid Type A Receptor BDZ, alpha 1 site (GABARa1) (AID 2283321)
Sequence of bovine Gamma-Aminobutyric Acid Type A Receptor BDZ, alpha 1 site (GABARa1), GABRA1 (gene 780973) (P08219 whole entry, looked up): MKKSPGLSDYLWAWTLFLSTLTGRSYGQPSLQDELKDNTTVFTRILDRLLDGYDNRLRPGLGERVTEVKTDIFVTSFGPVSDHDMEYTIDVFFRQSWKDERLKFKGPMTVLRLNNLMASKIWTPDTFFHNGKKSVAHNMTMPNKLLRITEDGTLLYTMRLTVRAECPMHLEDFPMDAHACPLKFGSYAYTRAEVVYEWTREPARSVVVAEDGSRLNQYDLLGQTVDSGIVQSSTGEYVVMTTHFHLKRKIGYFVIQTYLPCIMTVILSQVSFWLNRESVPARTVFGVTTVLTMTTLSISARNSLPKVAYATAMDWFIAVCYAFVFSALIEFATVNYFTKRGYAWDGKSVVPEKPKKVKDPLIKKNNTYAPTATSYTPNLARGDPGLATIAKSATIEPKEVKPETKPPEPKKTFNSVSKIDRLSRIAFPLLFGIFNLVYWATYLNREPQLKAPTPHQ
In short: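 Radioligand competition binding on bovine cortical membranes, 0.75 h, filter-based scintillation counting. Primary single concentration 25 uM in duplicate; actives rerun in concentration-response to 50 uM max. Loss of signal fitted versus DMSO.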

NCBI gene 24521 = assay: NVS_IC_rKATPCh: NovaScreen (NVS) Ion Channel Assay for rat Potassium Channel, ATP-Sensitive (KATPCh) (AID 2283319)
In short: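 Rat cortical membranes; radioligand binding at ATP-sensitive K channel site, filter-based scintillation counting 2 h after dosing. Single-point duplicate screen at 25 uM, hits rerun in concentration-response up to 50 uM; loss of signal versus DMSO.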

[14] = target: rat Oxytocin Receptor (OXT), Oxtr (gene 25342) (UniProt P70536); assay: NVS_GPCR_rOXT: NovaScreen (NVS) G Protein-Coupled Receptor Assay for rat Oxytocin Receptor (OXT) (AID 2283330)
In short: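 Radioligand displacement on rat uterine membranes, 1 h incubation, filter-based scintillation counting. Chemicals were screened in duplicate at 25 uM, and those passing threshold were retested in concentration-response up to 50 uM. Loss of binding was fitted versus DMSO.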

[15] = target: bovine Gamma-Aminobutyric Acid Type A Receptor BDZ, alpha 5 site (GABARa5), GABRA5 (gene 523515) (UniProt Q08E50); assay: NVS_LGIC_bGABARa5: NovaScreen (NVS) Ligand-Gated Ion Channel Assay for bovine Gamma-Aminobutyric Acid Type A Receptor BDZ, alpha 5 site (GABARa5) (AID 2283323)
In short: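 Radioligand competitive displacement binding on bovine hippocampal membranes, read 1 hr after dosing by filter-based scintillation counting. Primary screen at 25 uM in duplicate; actives (e.g. ≥30% inhibition) then run in concentration-response up to 50 uM.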

[16] = target: rat Neurokinin-3 Receptor (NK3), Tacr3 (gene 24808) (UniProt P16177); assay: NVS_GPCR_rNK3: NovaScreen (NVS) G Protein-Coupled Receptor Assay for rat Neurokinin-3 Receptor (NK3) (AID 2283310)
Sequence of rat Neurokinin-3 Receptor (NK3), Tacr3 (gene 24808) (P16177 whole entry, looked up): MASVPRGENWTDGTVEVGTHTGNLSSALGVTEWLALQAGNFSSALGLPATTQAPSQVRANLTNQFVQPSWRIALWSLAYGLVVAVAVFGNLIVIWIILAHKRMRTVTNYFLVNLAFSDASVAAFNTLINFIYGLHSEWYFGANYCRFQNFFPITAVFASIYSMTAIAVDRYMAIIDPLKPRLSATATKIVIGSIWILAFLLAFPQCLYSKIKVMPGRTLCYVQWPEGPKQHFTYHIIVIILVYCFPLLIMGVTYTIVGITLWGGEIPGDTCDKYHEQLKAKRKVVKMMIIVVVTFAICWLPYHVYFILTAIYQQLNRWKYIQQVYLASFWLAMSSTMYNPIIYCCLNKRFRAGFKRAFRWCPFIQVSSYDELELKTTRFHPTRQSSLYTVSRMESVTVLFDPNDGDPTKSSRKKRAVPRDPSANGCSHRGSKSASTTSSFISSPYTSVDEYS
In short: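 Rat cortical membranes; radioligand binding with filtration and scintillation counting, 2 h after dosing. Primary screen in duplicate at 25 uM, then concentration-response up to 50 uM; loss of binding signal relative to DMSO.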

[17] = target: rat Somatostatin Receptor (SST), Sstr1 (gene 25033) (UniProt P28646); assay: NVS_GPCR_rSST: NovaScreen (NVS) G Protein-Coupled Receptor Assay for rat Somatostatin Receptor (SST) (AID 2283314)
In short: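 Rat forebrain membranes; radioligand displacement read by filter-based scintillation counting 1 h after dosing. Primary screen in duplicate at 25 uM. Actives (e.g., 30% inhibition) were rerun as concentration-response to 50 uM max and fitted against DMSO.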

In the case of `C=CCC1=C(C)[C@@H](OC(=O)[C@@H]2[C@@H](C=C(C)C)C2(C)C)CC1=O`, the AC50 [1] is reported as 39.1 µM (active), the outcome [2] is reported as “inactive” and the AC50 [3] is reported as 25 µM (active).

With `OC(c1ccc(Cl)cc1)(c1cncnc1)c1ccccc1Cl` (stereo unspecified) the AC50 [4] was 19 µM (active), the AC50 [5] was 5.79 µM (active) and the outcome [6] was “inactive”. For the same molecule, the outcome [3] was “inactive”.

In the case of `CCOc1cc(Oc2ccc(C(F)(F)F)cc2Cl)ccc1[N+](=O)[O-]`, the outcome [6] is reported as “inactive”.

With `CNC(=O)ON=CC(C)(C)SC` the outcome [7] was “inactive” and the outcome [3] was “inactive”.

With `O=C(Nc1ccccc1)Nc1ccnc(Cl)c1` the AC50 [8] was 32.3 µM (active) and the outcome [3] was “inactive”.

In the case of `CCCCC(CC)COC(=O)c1ccccc1C(=O)OCC(CC)CCCC` (stereo unspecified), the outcome [9] is reported as “inactive” and the AC50 [3] is reported as 8.75 µM (active).

With `Cc1ccc(-c2c(Cl)nc(C#N)n2S(=O)(=O)N(C)C)cc1` the AC50 [10] was 1.21 µM (active), the AC50 [7] was 8.72 µM (active) and the outcome [3] was “inactive”.

For `CO/C=C(/C(=O)OC)c1ccccc1Oc1cc(Oc2ccccc2C#N)ncn1`, the outcome [1] was “inactive”, the AC50 [11] was 12.6 µM (active) and the outcome [11] was “inactive”. For the same molecule, the AC50 [12] was 26.4 µM (active), the AC50 [8] was 6.66 µM (active) and the outcome [8] was “inactive”.

For `COc1nc(C)nc(NC(=O)NS(=O)(=O)c2ccccc2Cl)n1`, the outcome [13] was “inactive”.

With `CON(C)C(=O)Nc1ccc(Cl)c(Cl)c1` the AC50 [3] was 11.9 µM (active) [middle of 4 runs].

With `CCCCNC(=O)OCC#CI` the AC50 (NCBI gene 24521) was 9.23 µM (active) and 12.3 µM (active) and the AC50 [3] was 38.2 µM (active) and 41.3 µM (active).

With `C=CC1(C)OC(=O)N(c2cc(Cl)cc(Cl)c2)C1=O` (stereo unspecified) the outcome [14] was “inactive” and the outcome [3] was “inactive”.

With `CC(C)Oc1cc(-n2nc(C(C)(C)C)oc2=O)c(Cl)cc1Cl` the outcome [6] was “inactive”.

With `Oc1ccccc1-c1ccccc1` the outcome [5] was “inactive”, the outcome [6] was “inactive” and the outcome [3] was “inactive”.

For `N#CC(CCc1ccc(Cl)cc1)(Cn1cncn1)c1ccccc1` (stereo unspecified), the outcome [7] was “inactive” and the outcome [15] was “inactive”.

In the case of `COC(=O)c1ccccc1C(=O)OC`, the outcome (NCBI gene 24521) is reported as “inactive” and the outcome [3] is reported as “inactive”.

With `CCOC(=O)C(Cl)Cc1cc(-n2nc(C)n(C(F)F)c2=O)c(F)cc1Cl` (stereo unspecified) the outcome [13] was “inactive”, the outcome [2] was “inactive” and the AC50 [3] was 25 µM (active).

In the case of `CC1=C(C(=O)Nc2ccccc2)SCCO1`, the AC50 [3] is reported as 20.5 µM (active).

For `CC1COC(Cn2cncn2)(c2ccc(Oc3ccc(Cl)cc3)cc2Cl)O1` (stereo unspecified), the outcome [1] was “inactive” and the outcome [3] was “inactive”.

With `CS/C(C)=N/OC(=O)N(C)SN(C)C(=O)O/N=C(\C)SC` the AC50 [16] was 2.97 µM (active), the AC50 [17] was 17.2 µM (active) and the outcome [8] was “inactive”.
